Where “and” joins values, the source holds several entries; their conditions need not be identical. Equal entries are not always repeated.
Columns and labels:
Format in all cases: functional
[1] = system: Plasmodium falciparum; test: GSK_TCMDC: Inhibition of Plasmodium falciparum 3D7 in whole red blood cells, using parasite LDH activity as an index of growth. Test compounds present at 2uM
[2] = system: Plasmodium falciparum; test: GSK_TCMDC: Inhibition of Plasmodium falciparum Dd2 in whole red blood cells, using parasite LDH activity as an index of growth. Test compounds present at 2uM
[3] = system: HepG2; test: GSK_TCMDC: Percent inhibition of human HepG2 cell line. Test compounds present at 10uM.

Row | SMILES | Inhibition [1] | Inhibition [2] | Inhibition [3]
1 | O=C(/C=C/c1ccc(Cl)c(Cl)c1)NCCCCCN1CCCC(CNC(=O)/C=C/c2ccccc2)C1 (stereo not drawn) | 98% | 6% | 37%
2 | CN(Cc1ccncc1)C(Cc1ccccc1)C1CCN(Cc2ccc(O)c(Cl)c2)CC1 (stereo not drawn) | 96% | 97% | 22%
3 | COc1ccc(CSC2CCCCC23NC(=S)NC3=S)cc1 (stereo not drawn) | 97% | 0% | 0%
4 | CCC(CC(NCCCCNC(=O)c1ccc(NC(=O)c2ccc(Cl)cc2)cc1)c1ccccc1)c1ccccc1OC (stereo not drawn) | 100% and 89% | 56% and 76% | 23% and 10%
5 | Cc1ccc(CN2CCC(C(=O)Nc3ccc(-c4cc5ccccc5[nH]4)cc3)CC2)o1 | 92% | 40% | 19%
6 | CC(=O)Nc1ccc(CN2CCC(NC(=O)c3ccc(-c4cccc(C(F)(F)F)c4)s3)CC2)cc1.O=C(O)C(F)(F)F | 100% | 16% | 35%
7 | COc1ccccc1CNc1ccnc(N2CC(Oc3ccc(F)cc3)C2)n1 | 97% | 95% | 2%
8 | Nc1ncc(-c2ccsc2)c2ccc(-c3cc(NCc4ccccc4)ncn3)cc12 | 100% | 86% | 0%
9 | O=C(Nc1ccccc1)N1CCOC(CCN2CCC(F)(F)CC2)(c2ccc(Cl)c(Cl)c2)C1 (stereo not drawn) | 100% | 100% | 20%
10 | O=C(CCn1cncn1)N1CCCC(c2[nH]c3ccccc3c2-c2ccncc2)C1 (stereo not drawn) | 97% | 79% | 1%
11 | CC(C)CCNCc1ccc(OCc2cccc(C(=O)Nc3ccccc3)c2)c(I)c1.O=C(O)C(F)(F)F | 100% | 59% | 25%
12 | COc1cc(C=C(C2=NC(=O)CS2)c2nc3cccnc3n2C)ccc1O | 89% | 48% | 7%
13 | CN1CCN(c2nsc3ccc(-c4ccc(NC(=O)Nc5cc(C(F)(F)F)ccc5F)cc4)cc23)CC1.O=C(O)C(F)(F)F | 99% | 64% | 100%
14 | O=C(Cc1ccccc1)NC1CCN(c2ccnc3cc(Cl)ccc23)C1.O=C(O)C(F)(F)F (stereo not drawn) | 100% | 78% | 6%
15 | CCc1ccc(CN2CCC(CNC(=O)c3cc(-c4cccc(C(F)(F)F)c4)cs3)C2)cc1.O=C(O)C(F)(F)F (stereo not drawn) | 97% | 48% | 45%
16 | Cc1cc(=NN=Cc2cccc(Cl)c2)c2ccccc2[nH]1 | 100% | 100% | 22%
17 | COc1ccc(-c2cc(C(=O)N[C@@H](CC3CCCCC3)C(=O)NCCN3CCCC3)ccc2O)cc1 | 90% | 12% | 12%
18 | O=C(Nc1cccc(-c2ccc(-c3nc4cc(C(F)(F)F)ccc4[nH]3)cc2)c1)c1c[nH]cn1 | 91% | 21% | 16%
19 | Cc1c(F)cc(C(=O)NC2CC2)cc1-c1ccc2c(cnn2S(=O)(=O)c2ccc(C#N)cc2)c1 | 97% | 92% | 17%
20 | Cc1ccc(O)c(-c2cc(C(=O)Nc3ccc(S(=O)(=O)N4CCCC(C)C4)cc3)[nH]n2)c1 (stereo not drawn) | 96% | 97% | 27%
21 | Cc1cccc2nc(-c3ccc(-c4ccc(C(=O)NCCN5CCCC5)cc4)cc3)[nH]c12 | 100% | 77% | 25%
22 | Nc1ccc(-c2nc3cc(C4=N[C@H]5CCCC[C@H]5N4)ccc3o2)cc1[N+](=O)[O-] | 95% | 33% | 16%
23 | O=C(O)C(F)(F)F.OCC1CCN(Cc2ccc(-c3ccc(-c4nc5cc(F)ccc5[nH]4)cc3)cc2)CC1 | 100% | 95% | 17%
24 | Cc1ccc(NC(=O)c2ccc(CN3CCCN(Cc4cccc(O)c4)CC3)cc2)cc1C.O=C(O)C(F)(F)F | 98% | 25% | 33%
25 | CCN(CC)CCN(CCCc1ccc(-c2ccc(C(F)(F)F)cc2)cc1)C(=O)Cn1c(CCc2cccc(F)c2F)nc(=O)c2ccccc21.O=C(O)C(O)C(O)C(=O)O | 100% | 49% | 37%
26 | Cc1nc2c(s1)c(=O)cc(CCc1cccc(F)c1F)n2CC(=O)N(Cc1ccc(-c2ccc(C(F)(F)F)cc2)cc1)C1CCN(C(C)C)CC1.O=C(O)C(O)C(O)C(=O)O | 100% | 82% | 98%

Reference: ChEMBL document CHEMBL1157539, “Thousands of chemical starting points for antimalarial lead identification” (Nature, 2010)
